Most compounds without a hit are left out; they make up all but 7.9% or so of the library.
SW480 rerep = induces DNA re-replication in SW480 colon adenocarcinoma cells; Potency, µM (top dose mostly 46.1 µM), hits mostly activators; SW480 DNA re-replication, Hoechst DNA content imaging, 48 h; 340,000 tested, 1.8% active; AID 624297; also: nearly all actives have a fitted effect of over 55% in size
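Treated cells incubate 48 hr (37 C, 5% CO2), are stained 40 min with Hoechst, and nuclear fluorescence is enumerated; a rise in nuclei with high DNA signal marks re-replication.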
MCF10A rerep = induces DNA re-replication in MCF 10a normal breast cells. MCF 10A DNA re-replication, Hoechst nuclear intensity, 48 h. Potency, µM (doses to about 46.1 µM), actives largely listed as activators. 350,000 tested, 2.9% active. AID 624296; also: nearly all actives have a fitted effect of over 50% in size
HT1080 IDH1KD tx = kills HT-1080 cells with IDH1 knockdown. HT-1080 IDH1 knockdown viability, ATP luminescence, 48 h. Potency, µM (top dose mostly 46.1 µM), actives largely listed as cytotoxic. 360,000 tested, 2% active. AID 686971
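HT-1080-IDH1KD cells (IDH1 knocked down), 750/well in RPMI with 5% FBS, treated with compound 48 h at 37 degrees C. Viability by CellTiter-Glo luminescence, normalised to DMSO and no-cell wells; concentration-response curves classed.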
HT1080-NT tox = kills 2HG-producing HT-1080-NT fibrosarcoma cells; HT-1080-NT fibrosarcoma viability, CellTiter-Glo ATP luminescence, 48 h; Potency, µM (highest dose often 46.1 µM), most hits filed as cytotoxic; 360,000 tested, 1.6% active; AID 686970;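 also: NT is the 2HG producing partner of a matched IDH1 knockdown line; nearly all actives have a fitted effect of over 55% in size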
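Viability of the 2HG-overproducing fibrosarcoma line after 48 hours of compound exposure at 37 degrees C was determined by luminescence with CellTiter-Glo, and concentration-effect curves were then fitted and categorized.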
KB-V1 MDR tox = kills drug-selected multidrug resistant KB-V1 cells; Potency, µM (highest dose often 46.1 µM), usual class: cytotoxic; AID 1347076; 400,000 tested, 3.4% active; KB-V1 MDR cells viability, CellTiter-Glo, 72 h; also: nearly all actives have a fitted effect of over 60% in size
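Compound-treated KB-V1 multidrug-resistant cells, 72 h, 37 degrees C; viability by CellTiter-Glo. Fitted qHTS curves give the values.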
KB-3-1 cytotox = KB-3-1 parental cell cytotoxicity; KB-3-1 viability, CellTiter-Glo ATP luminescence, 72 h; Potency, µM (top dose mostly 46.1 µM), most hits filed as cytotoxic; 400,000 tested, 1.4% active; also: nearly all actives have a fitted effect of over 60% in size
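Parental KB-3-1 viability, qHTS format: 72 h compound exposure, 37 °C; CellTiter-Glo; media-only wells and DMSO plates as controls; concentration-effect fits on corrected data.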
Of the large screens only hits and unclear results are named; the others gave an inactive call. Calls follow the shape of the dose curve; as a rule, active = well fitted curve in the direction sought with a large enough effect; inconclusive = small, poorly fitted or top-dose-only effect, or another doubt; inactive = no such curve, though single readings can be large; an effect the other way counts as inactive or inconclusive.

N#Cc1ccc(NC(=O)COCc2cc(-c3ccc4c(c3)OCO4)on2)cc1	none (no result: SW480 rerep, MCF10A rerep, HT1080 IDH1KD tx, HT1080-NT tox)
Cc1[nH]c2ccc(C(=O)N3CCN(c4ccccc4Cl)CC3)cc2c1C	SW480 rerep inconclusive, MCF10A rerep inconclusive
Cc1cccc(C)c1NC(=O)Cn1c(SCC(=O)NCc2ccccc2)nc2ccccc21	none (no result: SW480 rerep, MCF10A rerep, HT1080 IDH1KD tx, HT1080-NT tox)
Cc1cc(/C=C/C#N)cc(C)c1Nc1nc(Nc2ccc3n[nH]nc3c2)c2[nH]cnc2n1	none (no result: SW480 rerep, MCF10A rerep, HT1080 IDH1KD tx, HT1080-NT tox)
COc1cccc(C(c2c(C)[nH]n(-c3ccccc3)c2=O)c2c(C)[nH]n(-c3ccccc3)c2=O)c1OC	MCF10A rerep 6.5µM
CCCNC(=O)C1(C)CCCN(Cc2ccc3ccccc3c2)C1 (stereo not given)	HT1080 IDH1KD tx inconclusive (no result: SW480 rerep, MCF10A rerep)
COc1ccccc1NCCC(=O)OCC(=O)Nc1cc([N+](=O)[O-])ccc1F	none
COc1ccc(C(=O)CC(=O)c2ccccc2)cc1	SW480 rerep 2.9µM, KB-V1 MDR tox inconclusive
COc1cccc(-c2nc(SCc3cc(=O)c4ccc(C)c(C)c4[nH]3)n[nH]2)c1	none (no result: SW480 rerep, MCF10A rerep, HT1080 IDH1KD tx, HT1080-NT tox)
O=C(N/N=C\C=C\c1ccco1)c1cc(-c2ccc3ccccc3c2)n[nH]1	MCF10A rerep 7.31µM
COc1cc2nc(N3CCN(C)CC3)nc(NC(C)C)c2cc1OC	none (no result: SW480 rerep, MCF10A rerep, KB-V1 MDR tox, KB-3-1 cytotox)
C[n+]1cccc(C2C(C#N)=C(N)Oc3c2ccc2ccccc32)c1 (stereo not given)	SW480 rerep 18µM, MCF10A rerep inconclusive, HT1080 IDH1KD tx 15µM, HT1080-NT tox 12µM, KB-V1 MDR tox inconclusive, KB-3-1 cytotox inconclusive
CCOC(=O)C(C)(C)N(Cc1ccc(Cl)cc1)S(=O)(=O)c1ccc(Cl)c([N+](=O)[O-])c1	SW480 rerep inconclusive, MCF10A rerep 13µM (no result: HT1080 IDH1KD tx, HT1080-NT tox, KB-V1 MDR tox, KB-3-1 cytotox)
O=C(O)c1c(-c2ccccc2)cnc2ccccc12	none (no result: SW480 rerep, MCF10A rerep)
COc1ccc(NC2=C(Cl)C(=O)N(c3ccccc3)C2=O)c(OC)c1	none
CCn1nc(C(=O)OCC(=O)c2ccc(F)cc2)c2ccccc2c1=O	none
Clc1ccc(C(Cn2ccnc2)OCc2c(Cl)cccc2Cl)c(Cl)c1 (stereo not given)	SW480 rerep inconclusive, MCF10A rerep 4.6µM, HT1080 IDH1KD tx inconclusive, HT1080-NT tox 16µM, KB-V1 MDR tox inconclusive
CC(=O)Nc1ccc(NC2=Nc3ccccc3N3C2=Nc2c(c(C)nn2-c2ccccc2)C3c2ccccc2)cc1 (stereo not given)	SW480 rerep inconclusive, MCF10A rerep inconclusive, KB-V1 MDR tox inconclusive, KB-3-1 cytotox 8.2µM
CCOC(=O)C1=C(c2ccccc2)OC(N)=C(C#N)C1c1cccs1 (stereo not given)	HT1080 IDH1KD tx inconclusive, KB-V1 MDR tox inconclusive
COCCNC(=O)/C(C#N)=C/c1ccc(O)c([N+](=O)[O-])c1	none
O=c1[nH][nH]c(-c2ccccc2O)c1C(C[N+](=O)[O-])c1ccc(Br)cc1 (stereo not given)	SW480 rerep inconclusive, MCF10A rerep inconclusive
COc1ccc(NC(=O)c2csnn2)cc1	none (no result: SW480 rerep, MCF10A rerep, HT1080 IDH1KD tx, HT1080-NT tox)
O=S(=O)(c1ccc2c(c1)OCCO2)N1CCN(c2ncnc3sccc23)CC1	SW480 rerep inconclusive, HT1080 IDH1KD tx inconclusive, KB-3-1 cytotox inconclusive
COc1ccc2c(c1)O[C@@H](c1cccc(C(F)(F)F)c1)[C@H](O)C2=O	SW480 rerep 21µM (no result: HT1080 IDH1KD tx, HT1080-NT tox, KB-V1 MDR tox, KB-3-1 cytotox)
CCOC(=O)n1c(=O)n(C)c2ccc(Cl)cc21	KB-V1 MDR tox 8.2µM, KB-3-1 cytotox inconclusive
CC1=C(C)CS(=O)N(S(=O)(=O)c2ccccc2)C1 (stereo not given)	SW480 rerep inconclusive, MCF10A rerep inconclusive, HT1080 IDH1KD tx inconclusive, HT1080-NT tox inconclusive, KB-V1 MDR tox inconclusive
COc1ccc([C@H]2C[C@@H](n3cc(C4CC4)nn3)[C@H](O)CN2CC2CCCCC2)cc1	HT1080 IDH1KD tx inconclusive, HT1080-NT tox inconclusive, KB-V1 MDR tox inconclusive, KB-3-1 cytotox 16µM (no result: SW480 rerep, MCF10A rerep)
NC(=S)Cc1ccccc1Cl	SW480 rerep 18µM
COC(=O)c1c(C)[nH]c(C(=O)C(C)OC(=O)C2CC2)c1C (stereo not given)	KB-V1 MDR tox 12µM, KB-3-1 cytotox inconclusive
N=c1ccn(Cc2ccc(Cl)cc2Cl)cc1	HT1080-NT tox inconclusive, KB-3-1 cytotox 6.5µM
O=C(c1ccco1)N1CCN(C(c2ccc(Cl)cc2)c2nnnn2Cc2ccccc2)CC1 (stereo not given)	KB-V1 MDR tox 16µM, KB-3-1 cytotox inconclusive
COc1ccc(CNC(=O)c2cc(S(=O)(=O)N3CCCCC3)ccc2Cl)cc1OC	SW480 rerep inconclusive, HT1080-NT tox 9.2µM
O=C(NCc1ccccc1)C(c1ccc(F)cc1)N(Cc1cccs1)C(=O)c1cnccn1 (stereo not given)	none
CCc1nnc(NC(=O)CN2CCN(Cc3ccccc3Cl)CC2)s1	none
CC(O)CNc1ncnc2cc(-c3ccc(F)cc3)sc12 (stereo not given)	SW480 rerep inconclusive, MCF10A rerep 13µM, KB-V1 MDR tox inconclusive
CCOC(=O)C1(C)CCCN(C(=O)C(c2ccccc2)c2ccccc2)C1 (stereo not given)	none (no result: SW480 rerep, MCF10A rerep)
O=[N+]([O-])c1ccccc1C=NNC(=S)NN=Cc1ccccc1[N+](=O)[O-]	SW480 rerep 20.6µM, MCF10A rerep 18.4µM, HT1080 IDH1KD tx inconclusive, HT1080-NT tox inconclusive, KB-V1 MDR tox inconclusive, KB-3-1 cytotox inconclusive
CCOC(=O)c1sc2nc(-c3ccco3)c3c(c2c1N)CC(C)(C)OC3	MCF10A rerep 23µM, KB-V1 MDR tox 12µM
CCOC(=O)c1cc(C#N)c(Oc2ccc(F)cc2)nc1-c1ccccc1	KB-V1 MDR tox 9.2µM
COc1ccc(NC(C)=O)cc1S(=O)(=O)N1CCN(Cc2cccs2)CC1	none
O=[N+]([O-])c1ccc(Cl)c(/C=N/NC(=S)Nc2ccccc2)c1	MCF10A rerep inconclusive, HT1080 IDH1KD tx 4.47µM, HT1080-NT tox inconclusive
Cc1ccc(Cl)cc1N1CCN(C(=O)c2cc3c(=O)n(C)c4ccccc4c3n2C)CC1	KB-V1 MDR tox 2.59µM, KB-3-1 cytotox inconclusive
N#C/C(=C(/O)CCl)c1nc(-c2ccccc2)cs1	SW480 rerep inconclusive, MCF10A rerep inconclusive, KB-V1 MDR tox inconclusive, KB-3-1 cytotox inconclusive
CCC(=O)[C@@H](C)[C@@H](OC(C)=O)[C@H](C)C[C@@H](C)[C@H]1OC(=O)C[C@@]2(O)CC=C(C)C(O2)C(C)=CCCC[C@H](O[C@H]2C[C@@H](OC(N)=O)[C@H](OC(C)=O)[C@@H](C)O2)C=C[C@H](C)C[C@H]1C	KB-3-1 cytotox 1.3µM (no result: SW480 rerep, MCF10A rerep)
C[C@H]1CN([C@@H](C)CO)S(=O)(=O)c2ccc(Br)cc2O[C@H]1CN(C)C(=O)Cc1ccncc1	none (no result: SW480 rerep, MCF10A rerep)
Cc1ccc(NC(=O)COc2ccccc2)cc1Cl	MCF10A rerep inconclusive
Cc1ccc2cc3c(NC(=O)c4ccco4)nn(C)c3nc2c1	SW480 rerep inconclusive, MCF10A rerep 18µM, KB-V1 MDR tox inconclusive, KB-3-1 cytotox inconclusive
Cc1ccc(Nc2nc(CSc3nnc(-c4ccccc4)n3C)cs2)cc1	MCF10A rerep inconclusive, KB-3-1 cytotox inconclusive
Cc1ccc(CN(CC(=O)N/N=C/c2ccccc2[N+](=O)[O-])S(=O)(=O)c2ccc(C)cc2)cc1	none
CSc1nnc(C2CCN(CC(=O)Nc3ccccc3N3CCOCC3)CC2)n1C	none

Screens: PubChem, National Center for Advancing Translational Sciences (NCATS)
